Assay in all cases: log2 fold change, soluble protein after heating vs DMSO (PISA); higher = thermal stabilisation; K562 lysate, 10 uM; active = over 0.2 and 3.5 SD of the protein, either way, in both replicates (recomputed)
Compound in experiment [1]: NCC(=O)Nc1ccc(-n2nc(C(F)(F)F)cc2-c2ccc3c(ccc4ccccc43)c2)cc1
A digest of the protocol:
(§1)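 Log-two fold change in thermal stability relative to solvent controls is reported from duplicates. For each sample, crude K562 extract from dounce-homogenised pellets in PBS pH 7.4 with 1 mM MgCl2, at 1 mg/mL protein, was treated with 10 μM compound for 30 min. Aliquots heated for 3 min across 48°C-58°C were pooled, brought to 0.5% NP-40 at 4°C and cleared at 21,000xg for 90 min. The supernatant was quantified by TMTpro 16plex LC-MS/MS with channel sums equalised.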

Compound in another experiment: O=C(CCCCCCC(=O)Nc1ccccc1)NO [vorinostat]
An outline of the steps: as §1

Compound in another experiment: O=C(O)c1ccc2c(c1)nc(Nc1cccc(Cl)c1)c1ccncc12 [silmitasertib]
An outline of the steps:
as §1

Compound in experiment [2]: O=C1NC(=O)C(c2cnc3ccccn23)=C1c1cn2c3c(cc(F)cc13)CN(C(=O)N1CCCCC1)CC2
An outline of the steps:
as §1

Compound in the next experiment: c1cn2cc(-c3ccc4cn[nH]c4c3)nc(Nc3ccc(N4CCOCC4)cc3)c2n1 [entospletinib]
An outline of the steps:
as §1

Targets with a hit are over-represented here; the source holds about 8,800 in all. About 0.5% of all pairs of compound and target were hits. Values without a mark were called inactive.

Sequence of UniProt Q9UKA4 (Q9UKA4 whole entry, looked up): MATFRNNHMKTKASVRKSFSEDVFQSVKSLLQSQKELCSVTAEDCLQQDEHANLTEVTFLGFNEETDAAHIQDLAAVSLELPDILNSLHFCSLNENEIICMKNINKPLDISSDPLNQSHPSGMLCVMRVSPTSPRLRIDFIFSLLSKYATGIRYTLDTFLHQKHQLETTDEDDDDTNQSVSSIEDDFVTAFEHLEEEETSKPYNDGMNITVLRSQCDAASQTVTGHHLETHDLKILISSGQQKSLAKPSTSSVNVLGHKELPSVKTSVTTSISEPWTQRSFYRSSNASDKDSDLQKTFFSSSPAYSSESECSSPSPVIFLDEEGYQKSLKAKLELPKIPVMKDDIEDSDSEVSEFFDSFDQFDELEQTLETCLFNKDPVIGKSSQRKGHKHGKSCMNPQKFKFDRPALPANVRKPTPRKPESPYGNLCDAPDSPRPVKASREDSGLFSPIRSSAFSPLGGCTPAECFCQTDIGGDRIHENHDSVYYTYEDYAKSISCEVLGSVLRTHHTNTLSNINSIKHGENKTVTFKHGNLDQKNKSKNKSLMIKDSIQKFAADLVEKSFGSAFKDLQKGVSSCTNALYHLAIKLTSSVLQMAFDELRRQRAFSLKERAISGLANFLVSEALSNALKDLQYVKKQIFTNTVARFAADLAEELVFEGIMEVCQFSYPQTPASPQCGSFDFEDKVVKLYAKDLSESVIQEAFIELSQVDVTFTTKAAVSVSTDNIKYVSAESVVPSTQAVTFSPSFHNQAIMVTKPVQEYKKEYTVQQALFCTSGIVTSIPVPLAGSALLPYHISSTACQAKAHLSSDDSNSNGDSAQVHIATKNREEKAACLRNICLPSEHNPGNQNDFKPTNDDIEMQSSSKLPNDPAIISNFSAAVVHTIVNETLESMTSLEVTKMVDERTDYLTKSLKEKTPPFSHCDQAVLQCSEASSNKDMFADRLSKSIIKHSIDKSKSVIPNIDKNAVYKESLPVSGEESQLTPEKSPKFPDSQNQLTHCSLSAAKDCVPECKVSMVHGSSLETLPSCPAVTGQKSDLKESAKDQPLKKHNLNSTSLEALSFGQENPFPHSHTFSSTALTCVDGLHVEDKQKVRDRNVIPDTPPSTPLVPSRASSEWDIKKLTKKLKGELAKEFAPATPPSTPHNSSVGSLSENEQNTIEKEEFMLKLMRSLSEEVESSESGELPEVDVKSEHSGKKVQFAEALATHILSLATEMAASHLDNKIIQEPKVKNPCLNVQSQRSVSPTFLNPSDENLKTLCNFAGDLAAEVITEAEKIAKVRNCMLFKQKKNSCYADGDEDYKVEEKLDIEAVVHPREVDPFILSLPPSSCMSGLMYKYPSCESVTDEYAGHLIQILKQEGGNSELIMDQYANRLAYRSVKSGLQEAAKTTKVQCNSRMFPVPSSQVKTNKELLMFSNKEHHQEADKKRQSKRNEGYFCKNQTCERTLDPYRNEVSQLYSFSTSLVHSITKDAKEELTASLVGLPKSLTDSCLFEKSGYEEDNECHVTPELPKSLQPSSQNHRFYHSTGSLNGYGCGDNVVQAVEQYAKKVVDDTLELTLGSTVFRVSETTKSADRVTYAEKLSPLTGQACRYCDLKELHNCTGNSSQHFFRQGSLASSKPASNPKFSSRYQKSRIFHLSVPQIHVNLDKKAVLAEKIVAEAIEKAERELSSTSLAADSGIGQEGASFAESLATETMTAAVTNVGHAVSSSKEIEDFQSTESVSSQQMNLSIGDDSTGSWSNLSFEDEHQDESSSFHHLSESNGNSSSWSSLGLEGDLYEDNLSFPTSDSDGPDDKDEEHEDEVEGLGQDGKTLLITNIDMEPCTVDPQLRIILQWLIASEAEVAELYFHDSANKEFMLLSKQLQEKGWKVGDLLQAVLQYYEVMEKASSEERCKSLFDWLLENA
Sequence of UniProt P54886 (P54886 whole entry, looked up): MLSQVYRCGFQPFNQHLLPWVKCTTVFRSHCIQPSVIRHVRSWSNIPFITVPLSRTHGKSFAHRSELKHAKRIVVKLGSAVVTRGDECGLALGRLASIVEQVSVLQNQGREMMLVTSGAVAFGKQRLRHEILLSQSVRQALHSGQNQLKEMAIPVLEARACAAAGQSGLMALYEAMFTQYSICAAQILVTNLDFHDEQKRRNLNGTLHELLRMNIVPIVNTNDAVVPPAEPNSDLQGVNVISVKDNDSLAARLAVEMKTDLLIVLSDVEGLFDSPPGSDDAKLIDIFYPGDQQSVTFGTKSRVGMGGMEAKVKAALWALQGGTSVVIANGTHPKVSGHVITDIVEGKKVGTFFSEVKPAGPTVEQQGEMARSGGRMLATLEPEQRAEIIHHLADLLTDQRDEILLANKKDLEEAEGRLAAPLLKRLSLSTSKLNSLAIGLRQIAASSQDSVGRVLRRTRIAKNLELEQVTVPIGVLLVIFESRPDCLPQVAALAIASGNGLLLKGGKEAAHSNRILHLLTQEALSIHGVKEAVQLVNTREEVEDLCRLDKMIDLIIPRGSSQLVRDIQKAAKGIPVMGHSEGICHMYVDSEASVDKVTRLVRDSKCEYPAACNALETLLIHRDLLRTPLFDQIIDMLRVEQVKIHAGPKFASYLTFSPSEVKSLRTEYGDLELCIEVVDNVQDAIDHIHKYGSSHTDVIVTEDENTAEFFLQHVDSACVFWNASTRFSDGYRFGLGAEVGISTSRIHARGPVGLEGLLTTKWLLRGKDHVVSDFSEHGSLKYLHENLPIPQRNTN
Sequence of UniProt P11310 (P11310 whole entry, looked up): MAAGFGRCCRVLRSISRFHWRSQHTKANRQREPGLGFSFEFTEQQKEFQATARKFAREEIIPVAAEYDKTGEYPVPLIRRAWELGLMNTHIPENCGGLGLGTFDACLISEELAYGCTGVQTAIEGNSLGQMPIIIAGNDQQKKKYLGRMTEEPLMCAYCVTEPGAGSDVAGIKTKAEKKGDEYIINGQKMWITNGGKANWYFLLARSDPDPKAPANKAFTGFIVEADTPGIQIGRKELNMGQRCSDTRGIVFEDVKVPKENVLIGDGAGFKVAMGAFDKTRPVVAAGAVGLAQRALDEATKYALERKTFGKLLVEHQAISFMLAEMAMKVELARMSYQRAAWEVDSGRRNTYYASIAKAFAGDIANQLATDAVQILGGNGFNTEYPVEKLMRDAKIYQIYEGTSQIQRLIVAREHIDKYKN
Sequence of UniProt Q96P48 (Q96P48 whole entry, looked up): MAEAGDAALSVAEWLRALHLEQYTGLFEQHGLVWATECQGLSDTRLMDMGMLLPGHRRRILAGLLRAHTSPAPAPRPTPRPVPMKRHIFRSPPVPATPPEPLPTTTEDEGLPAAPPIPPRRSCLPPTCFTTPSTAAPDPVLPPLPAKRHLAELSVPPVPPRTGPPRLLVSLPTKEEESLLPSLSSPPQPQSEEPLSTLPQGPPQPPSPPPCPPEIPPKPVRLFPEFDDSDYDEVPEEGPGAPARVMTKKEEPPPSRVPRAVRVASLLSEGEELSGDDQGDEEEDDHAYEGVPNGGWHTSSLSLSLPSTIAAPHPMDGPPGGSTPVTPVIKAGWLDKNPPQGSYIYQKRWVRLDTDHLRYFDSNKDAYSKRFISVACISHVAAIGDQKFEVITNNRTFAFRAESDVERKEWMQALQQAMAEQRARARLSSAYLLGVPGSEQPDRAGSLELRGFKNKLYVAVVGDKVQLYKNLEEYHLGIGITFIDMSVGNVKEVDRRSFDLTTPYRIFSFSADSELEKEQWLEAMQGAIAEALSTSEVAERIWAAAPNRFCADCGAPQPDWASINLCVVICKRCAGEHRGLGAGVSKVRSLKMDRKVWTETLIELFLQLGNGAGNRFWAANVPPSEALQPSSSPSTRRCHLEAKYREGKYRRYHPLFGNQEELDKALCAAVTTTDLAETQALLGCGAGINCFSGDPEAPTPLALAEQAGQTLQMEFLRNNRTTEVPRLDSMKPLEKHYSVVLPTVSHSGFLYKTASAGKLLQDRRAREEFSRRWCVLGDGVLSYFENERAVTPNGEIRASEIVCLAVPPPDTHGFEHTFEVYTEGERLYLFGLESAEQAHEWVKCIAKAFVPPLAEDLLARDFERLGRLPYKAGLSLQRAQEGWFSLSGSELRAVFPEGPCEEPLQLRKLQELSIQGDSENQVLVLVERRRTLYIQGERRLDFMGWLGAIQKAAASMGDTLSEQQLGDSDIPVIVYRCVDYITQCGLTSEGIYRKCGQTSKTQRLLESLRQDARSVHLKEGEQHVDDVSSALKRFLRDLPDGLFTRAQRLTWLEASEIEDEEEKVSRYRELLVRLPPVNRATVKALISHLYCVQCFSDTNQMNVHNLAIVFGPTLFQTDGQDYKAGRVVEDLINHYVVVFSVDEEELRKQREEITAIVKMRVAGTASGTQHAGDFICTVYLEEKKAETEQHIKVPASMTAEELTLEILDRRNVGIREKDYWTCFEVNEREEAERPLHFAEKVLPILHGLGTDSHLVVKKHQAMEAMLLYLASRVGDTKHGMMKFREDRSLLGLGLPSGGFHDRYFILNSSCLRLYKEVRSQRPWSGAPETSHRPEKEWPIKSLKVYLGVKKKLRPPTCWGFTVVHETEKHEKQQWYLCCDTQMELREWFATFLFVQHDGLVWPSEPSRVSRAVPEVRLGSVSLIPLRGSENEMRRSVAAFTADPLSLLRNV
Sequence of UniProt P00568 (P00568 whole entry, looked up): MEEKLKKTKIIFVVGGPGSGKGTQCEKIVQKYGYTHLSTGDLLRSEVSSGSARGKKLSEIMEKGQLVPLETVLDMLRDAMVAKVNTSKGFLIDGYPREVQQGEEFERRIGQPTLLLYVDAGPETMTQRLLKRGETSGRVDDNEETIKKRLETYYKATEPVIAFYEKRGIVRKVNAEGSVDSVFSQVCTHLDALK

As to ABCA3 (UniProt Q99758), the log2 fold change was -0.157 in experiment [1]; 0.087 with vorinostat; -0.062 with silmitasertib; 0 in experiment [2]; 0.28 with entospletinib.
As to AKAP11 (UniProt Q9UKA4), the log2 fold change in experiment [1] was -0.066; with vorinostat it was -0.164; with silmitasertib, 0.019; in experiment [2], -0.057; with entospletinib, 0.015.
For ALDH18A1 (UniProt P54886), the log2 fold change in experiment [1] was 0.023; with vorinostat, -0.401 (active); with silmitasertib, 0.023; in experiment [2], -0.015; with entospletinib, 0.022.
In the case of ASCC2 (UniProt Q9H1I8), the log2 fold change was -0.008 in experiment [1]; -0.048 in the experiment with vorinostat; 0.077 with silmitasertib; 0.026 in experiment [2]; -0.017 in the experiment with entospletinib.
Turning to AP4B1 (UniProt Q9Y6B7), the log2 fold change was 0.08 in experiment [1]; -0.286 (active) with vorinostat; 0.037 with silmitasertib; -0.051 in experiment [2]; 0.022 in the experiment with entospletinib.
Turning to ABL2 (UniProt P42684), the log2 fold change in experiment [1] is -0.093; with vorinostat, -0.274; with silmitasertib it was 0.073; in experiment [2], -0.055; with entospletinib, -0.05.
Consider ACADM isoform 2 (UniProt P11310), for which the log2 fold change in experiment [1] was -0.015; in the experiment with vorinostat, 0.344 (active); with silmitasertib it was -0.015; in experiment [2] it was 0.023; with entospletinib, 0.016.
Turning to ARAP1 (UniProt Q96P48), the log2 fold change in experiment [1] is -0.04; with vorinostat, -0.379 (active); with silmitasertib it was 0.017; in experiment [2] it was -0.014; with entospletinib, -0.012.
For AK1 (UniProt P00568), in that order: 0.005, 0.075, 0.001, -0.001 and 0.022.

Values taken from the supplement of paper PMC10849652.
